According to PubChem BioAssay (NCI):
Compounds without any hit were thinned out: in the full panel of roughly 79,000, 15% have a hit. Active and inactive are the calls of the source. Rule as the data show it: active = growth inhibition above about 70%; inactive = the rest. Where a SMILES comes first, the peptide text is derived from it. [ ]: non-standard residue; d: D form. The star is where a group is joined. ξ: configuration not given here. ξE = NC(CCC(=O)O)C(=O)O; Cbz = O=C(OCc1ccccc1)*

Legend:
[1] = NCI Yeast Anticancer Drug Screen. Data for the rad50 strain (AID 155);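 also: 0% = growth of vehicle-only cultures of the same strain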; details: S. cerevisiae rad50 strain growth inhibition; at 50.0 µM; active compounds read high
Outline: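 Inhibition values express reduced yeast growth in compound-treated cultures relative to vehicle-treated controls.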

[2] = NCI Yeast Anticancer Drug Screen. Data for the mec2-1 strain (AID 157); details: S. cerevisiae mec2-1 strain, at 50.0 µM, active compounds read high
Outline: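 Cells of the genetically defined mec2-1 yeast strain are incubated with test compound. Inhibition of growth is calculated against vehicle-treated controls.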

[3] = NCI Yeast Anticancer Drug Screen. Data for the sgs1 mgt1 strain (AID 161);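 also: 0% = growth of cultures given vehicle only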; details: S. cerevisiae sgs1 mgt1 strain, at 50.0 µM, active compounds read high
Outline: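 Test agents were incubated with a DNA-repair-mutant yeast strain. Growth was then read and compared against vehicle-treated controls.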

[4] = NCI Yeast Anticancer Drug Screen. Data for the cln2 rad14 strain (AID 165);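 also: 0% = growth equal to vehicle treated cultures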; details: S. cerevisiae cln2 rad14 strain, at 50.0 µM, active compounds read high
Outline: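 The screen exposed genetically defined yeast (cln2 rad14) to test compounds and scored growth inhibition relative to vehicle-treated controls.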

[5] = NCI Yeast Anticancer Drug Screen. Data for the bub3 strain (AID 167); details: S. cerevisiae bub3 mutant strain, at 50.0 µM, active compounds read high
Outline: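 Steps: expose the mutant yeast strain to compound; grow alongside vehicle-treated cultures; measure growth; express inhibition against the vehicle cultures.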

[6] = NCI Yeast Anticancer Drug Screen. Data for the mlh1 rad18 strain (AID 175); details: S. cerevisiae mlh1 rad18 strain growth inhibition; at 50.0 µM; active compounds read high
Outline: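 Compound-treated yeast growth, normalised to vehicle controls. Strain bears defined DNA repair mutations.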

Measured: growth inhibition

C=C(Cl)COC(=O)C(C)O (configuration not stated)
inactive: [1] 3% | [2] -12.2% | [3] -7.55% | [4] 24.4% | [5] -7.4% | [6] 8.95%

O=C(O)CCC(NC(=O)OCc1ccccc1)C(=O)NCC(=O)O (configuration not stated) (Cbz-[ξE]-Gly-OH)
inactive: [1] 12.3% | [2] 2.85% | [3] 0.35% | [4] 46.8% | [5] 3.15% | [6] -6.5%

COc1ccc(/C=C/C2=CC(=O)CC(c3ccc(OC)c(OC)c3)C2)cc1OC (configuration not stated)
inactive: [1] 13.2% | [2] 5.35% | [3] 16.5% | [4] -35.6% | [5] 31.2% | [6] 9.35%

CC(C)(C(=Nc1ccc([N+](=O)[O-])cc1)N1CCOCC1)c1ccccc1
inactive: [1] 9% | [2] 6.7% | [3] 5.05% | [4] 34.6% | [5] 32.1% | [6] 22.6%

O=C1NC(c2ccccc2)(c2ccccc2)C(=O)N1CNc1ccccn1
inactive: [1] -0.4% | [2] -14.8% | [3] -31.8% | [4] 8.95% | [5] -8.3% | [6] 29.6%

O=[N+]([O-])c1ccc(SCN(CSc2ccc([N+](=O)[O-])cc2)Cc2ccccc2)cc1
inactive: [1] -6.35% | [2] -6.85% | [3] -1.2% | [4] -17.4% | [5] 4.65% | [6] -7%

O=NN(CCCl)C(=O)NC1c2cc(Cl)ccc2-c2c(Cl)cc(Cl)cc21 (configuration not stated)
active: [1] 84.3% | [3] 73.7% | [6] 86.5%
inactive: [2] 59.3% | [4] 48.5% | [5] 22.8%

Nc1cc2c(cc1Br)-c1c(C(=O)O)cccc1C2=O
inactive: [1] -20% | [2] 9.3% | [3] -2.4% | [4] 7.1% | [5] 11.2% | [6] -13.1%

CC1(C)C2CCC(I)(C2)C1I (configuration not stated)
inactive: [1] 10.9% | [2] 0.45% | [3] -17.3% | [4] -15.8% | [5] 1.55% | [6] 10.3%

N=c1ccc([N+](=O)[O-])cn1O
inactive: [1] 13.4% | [2] 11.7% | [3] -2% | [4] -41.5% | [5] -2.8% | [6] 1.95%

Cc1[nH]nc2c(=O)n(N)nnc12
inactive: [1] 18.4% | [2] 7.3% | [3] 0.35% | [4] -16.9% | [5] -15.8% | [6] 26.4%

CSC#CC(Sc1c(Cl)c(Cl)c(Cl)c(Cl)c1Cl)=C(Sc1c(Cl)c(Cl)c(Cl)c(Cl)c1Cl)Sc1c(Cl)c(Cl)c(Cl)c(Cl)c1Cl
inactive: [1] 2.55% | [2] -0.8% | [3] -1.7% | [4] -3.6% | [5] -0.6% | [6] -15.5%

CC1(C)CCc2cc3c(cc2O1)OC(C)(C)CC3=O
inactive: [1] 9.05% | [2] 8.75% | [3] -15.9% | [4] 22.4% | [5] -1.45% | [6] -17.4%

Cc1cc(C)c(Cc2c(C)cc(C)cc2C)c(C)c1
inactive: [1] 14.8% | [2] -25.6% | [3] 7.25% | [4] -2.85% | [5] 23.9% | [6] 13.9%

C=C1C(=O)OC2C1C(OC(=O)/C(C)=C/C)CC1(C)C(=O)CCC(=C)C21 (configuration not stated)
inactive: [1] 38.3% | [2] 47% | [3] 52.8% | [4] 44.1% | [5] 52.8% | [6] 63.6%

S=C(NCN1CCOCC1)NCN1CCOCC1
inactive: [1] -14.8% | [2] 5.75% | [3] -5.2% | [4] -2.7% | [5] 2.05% | [6] -16%

Cc1c(C#N)c(=N)oc2ccccc12
inactive: [1] 7.9% | [2] 7.35% | [3] 22.8% | [4] 14.5% | [5] 18.1% | [6] -31.5%

CC(=O)Oc1c(C)cc(C(=O)CO)cc1C
inactive: [1] 34.7% | [2] 15.4% | [3] 27.7% | [4] 6.75% | [5] 14.4% | [6] 31.8%

CN(C)CCC(N)(P(=O)([O-])[O-])P(=O)([O-])[O-].N.N.[Pt+2]
inactive: [1] -24.5% | [2] 2.2% | [3] 3.15% | [4] 12.9% | [5] 12.3% | [6] 3.95%

CCCCCCCCCC/C=C/C=O
inactive: [1] 57.6% | [2] 43.5% | [3] 53.8% | [4] 18.7% | [5] 43.6% | [6] 8.9%

COc1ccc(C(=O)N/N=C/c2ccccc2OC)cc1
inactive: [1] -3.1% | [2] 31% | [3] 25.4% | [4] -10.6% | [5] 27.9% | [6] 32%

O=C(Nc1ccc2ccccc2c1)C(F)(F)F
inactive: [1] -14.7% | [2] -1% | [3] -4.25% | [4] -9.8% | [5] 5.4% | [6] -8.95%

O=C1/C(=C/c2ccccc2)CN(C(=O)Oc2ccccc2)C/C1=C\c1ccccc1
inactive: [1] -21% | [2] -15.2% | [3] -12.9% | [4] 10.3% | [5] -7.05% | [6] -13.8%

O=S(=O)(Cc1c[nH]c2ccccc12)c1ccccc1
inactive: [1] 34.1% | [2] -3.2% | [3] 31.1% | [4] 11.3% | [5] 20.5% | [6] 37.6%

CC(=O)Nc1nc(Cl)c2cc[nH]c2n1
inactive: [1] -1.05% | [2] 2.5% | [3] -5.5% | [4] -10.3% | [5] -11.9% | [6] -11.6%

Cc1ccc(S(=O)(=O)OC(c2ccc(C(OS(=O)(=O)c3ccc(C)cc3)(C(F)(F)F)C(F)(F)F)cc2)(C(F)(F)F)C(F)(F)F)cc1
inactive: [1] 4.45% | [2] 6.65% | [3] -17.8% | [4] 10.8% | [5] 4.4% | [6] 4.7%

N#Cc1c2c(n3c1[nH]c(=O)c1ccccc13)CCCC2
inactive: [1] 24.4% | [2] 10% | [3] 23.9% | [4] 11.9% | [5] -2.8% | [6] 10.8%

CNc1c([N+](=O)[O-])cc2[nH]c(C)nc2c1[N+](=O)[O-]
inactive: [1] 22.4% | [2] 19.3% | [3] 42.9% | [4] 0.05% | [5] 0.95% | [6] 11.6%

CCOC(=O)C(O)Cc1cnc2ccccc2n1 (configuration not stated)
inactive: [1] -1.45% | [2] -13.3% | [3] -12.3% | [4] -13.3% | [5] -11.1% | [6] 7.55%

C/C(CC1CC=CCC1)=N\NC(N)=O (configuration not stated)
inactive: [1] -16.1% | [2] -4.7% | [3] -2.6% | [4] -20.5% | [5] -3.8% | [6] 30.8%

Cc1cc2c(=O)cc(-c3ccc(C(F)(F)F)cc3)oc2c(C(=O)O)c1C
inactive: [1] -34.6% | [2] -3.8% | [3] -2.3% | [4] 13.1% | [5] 0.4% | [6] 12.8%

CN(C)CCC(=O)c1ccc(C(=O)CCN(C)C)cc1
inactive: [1] -0.4% | [2] 25.6% | [3] -17.1% | [4] -14.8% | [5] -16.2% | [6] -21.2%

C[N+]1(C)CCCC(OC(=O)C(O)(c2ccccc2)c2ccccc2)C1 (configuration not stated)
inactive: [1] 38% | [2] 10.1% | [3] 15.6% | [4] -18.9% | [5] 13.6% | [6] 27.7%

Cc1cccn2c(C)nnc12
inactive: [1] 3.4% | [2] 25.7% | [3] -1.35% | [4] 17.6% | [5] 28.1% | [6] 12.7%

NNC(=O)C1C2C=CC(C2)C1C(=O)NN (configuration not stated)
inactive: [1] 7.6% | [2] -8.05% | [3] -11.7% | [4] -35% | [5] 4.15% | [6] 4.2%

N=N/C(=C\c1c(O)[nH]c2ccccc12)c1ccccc1
inactive: [1] -7.35% | [2] 13.6% | [3] 34.2% | [4] -35.2% | [5] 57.3% | [6] -8.75%

C[N+](C)(C)c1ccc(C(=O)[O-])cc1
inactive: [1] 3.55% | [2] 18.8% | [3] -0.4% | [4] 0.55% | [5] 16% | [6] 8.1%

Cc1cc(NC(=O)C(=O)CC(=O)c2ccc(Cl)s2)no1
inactive: [1] -51.3% | [2] 4.95% | [3] -8.55% | [4] -56.4% | [5] -6.7% | [6] -2.6%

COc1cc(/C=C/C=C2\CCC/C(=C\C=C\c3ccc(O)c(OC)c3)C2=O)ccc1O
inactive: [1] 14.4% | [2] -0.05% | [3] 11.2% | [4] 19.3% | [5] 10.8% | [6] 14.2%

O=C1N/C(=N\OCCc2ccccc2)CC(NOCCc2ccccc2)N1 (configuration not stated)
inactive: [1] -0.2% | [2] 18.8% | [3] 2.25% | [4] -11.6% | [5] 40.5% | [6] 7.5%

CC1=Nc2cc(C)c(C)cc2NC(=O)C1
inactive: [1] -16.8% | [2] -43.9% | [3] -6.1% | [4] 20.4% | [5] -21.9% | [6] -1.7%

Cc1cc(OC(=O)c2ccccc2)c(C)c(C)c1OC(=O)c1ccccc1
inactive: [1] 6.15% | [2] -7.95% | [3] 15.2% | [4] 9.2% | [5] 8.4% | [6] 21.1%
